GALR2 blocker – GALR2 antagonists in receptor-expressing cells, primary screen | Galanin receptor type 2 (Homo sapiens), O43603 | antagonist mode | inhibition, % at 4 µM | actives 0.39% (n = 140,000); in the data active = inhibition above about 27%;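 also: cells stimulated with galanin 1-16 at roughly its EC80; 0% = agonist challenge control and 100% = basal control without agonist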
Target sequence (O43603 whole entry, looked up): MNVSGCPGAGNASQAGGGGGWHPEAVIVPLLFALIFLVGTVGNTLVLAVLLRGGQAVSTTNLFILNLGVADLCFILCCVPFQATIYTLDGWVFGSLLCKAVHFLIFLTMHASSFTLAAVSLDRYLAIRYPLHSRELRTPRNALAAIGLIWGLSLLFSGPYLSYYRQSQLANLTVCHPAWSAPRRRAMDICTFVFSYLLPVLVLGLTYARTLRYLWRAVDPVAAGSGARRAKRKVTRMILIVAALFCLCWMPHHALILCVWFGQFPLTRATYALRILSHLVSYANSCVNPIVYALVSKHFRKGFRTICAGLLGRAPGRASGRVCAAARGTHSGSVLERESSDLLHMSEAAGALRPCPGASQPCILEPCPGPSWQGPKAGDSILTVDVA
S1P2 agonist – S1P2 receptor agonists, primary screen, cell-based; activation, % at 4.5 µM; S1P2-expressing cell line, agonist reporter read-out; AID 729, 2007; actives 0.46% (n = 97,000); in the data active = activation above about 16%;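 also: 0% = vehicle low control and 100% = maximal reference agonist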
S1P2 antag – human S1P2 receptor antagonists, primary screen, cell-based | actives 0.21% (n = 97,000) | AID 736, 2007 | cell-based S1P2 antagonist assay, inhibition at 5 uM | Sphingosine 1-phosphate receptor 2 (Homo sapiens), O95136 | inhibition, % at 5 µM; in the data active = inhibition above about 45%;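 also: CRE beta-lactamase reporter cells expressing human S1P2 stimulated with S1P; 0% = agonist at EC80 alone and 100% = agonist plus reference antagonist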
GALR2 agonist – GALR2 receptor agonists, primary screen, cell-based | Galanin receptor type 2 (Homo sapiens), O43603 | GALR2-expressing cells, agonist activation read-out | activation, % (no concentration beside the values) | actives 0.48% (n = 140,000) | AID 803, 2007; in the data active = activation above about 5%, passing the limit was not always enough;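 also: 0% = vehicle buffer wells and 100% = reference agonist at full effect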
Active calls of the source: *. Hits are enriched below; roughly 1.2% of the tested compounds scored in any of these assays.

Results for CCOc1ccccc1N1CCN(c2nc(N)c(C#N)c(CC#N)c2C#N)CC1 ?
GALR2 blocker: -10.6; S1P2 agonist: 1.3; S1P2 antag: -6.4; GALR2 agonist: -0.1

Results for CC(C)c1ccc(Nc2cnn(C34CC5CC(CC(CC(=O)O)(C5)C3)C4)c(=O)c2Cl)cc1 ?
GALR2 blocker: -9.5; S1P2 agonist: -7.0; S1P2 antag: -3.9; GALR2 agonist: -2.3

Results for COc1ccc2c(c1)c(=O)oc1cc(OCC(=O)N3CCc4ccccc4C3)ccc12 ?
GALR2 blocker: -13.1; S1P2 agonist: -1.2; S1P2 antag: -14.3; GALR2 agonist: -2.4

Results for Cc1ccc(S(=O)(=O)N2CCN(c3ccc4nnc(-c5ccccc5)n4n3)CC2)cc1 ?
GALR2 blocker: -10.6; S1P2 agonist: 0.1; S1P2 antag: -14.6; GALR2 agonist: -1.7

Results for Cc1cc(C)n(-c2nc(NCCO)c3c4c(sc3n2)CCCC4)n1 ?
GALR2 blocker: -13.3; S1P2 agonist: -2.9; S1P2 antag: 21.1; GALR2 agonist: 8.1*

Results for CC(=O)Oc1cc2oc(=O)cc(C)c2cc1OC(C)=O ?
GALR2 blocker: -2.3; S1P2 agonist: 0.1; S1P2 antag: -16.7; GALR2 agonist: 6.0*

What do the screens show for `Cc1ccc(C(C(=O)NC2CCCCC2)N2CCC3(CC2)OCCO3)cc1` (stereo unspecified)?
GALR2 blocker: -3.7; S1P2 agonist: -2.1; S1P2 antag: -1.9; GALR2 agonist: -0.7

Results for Cc1ccc(-c2cc(-c3ccc(Cl)cc3)c(C#N)c(N)n2)o1 ?
GALR2 blocker: -5.0; S1P2 agonist: 18.5*; S1P2 antag: -28.1; GALR2 agonist: 13.3*

What do the screens show for `Cc1ccc(S(=O)(=O)Nc2cc(-c3nn(C)c(=O)c4ccccc34)ccc2N2CCOCC2)cc1`?
GALR2 blocker: 1.1; S1P2 agonist: 16.6*; S1P2 antag: -47.5; GALR2 agonist: -1.5

What do the screens show for `Cc1ccc2nc(/C(C#N)=C\c3cc(C)n(-c4cccc([N+](=O)[O-])c4)c3C)[nH]c2c1`?
GALR2 blocker: -2.9; S1P2 agonist: 16.9*; S1P2 antag: -40.0; GALR2 agonist: 2.3

How did COC(=O)CC/C(O)=C1/C(=N)CC(C)(C)CC1=O do in these assays?
GALR2 blocker: 6.0; S1P2 agonist: -2.2; S1P2 antag: -7.8; GALR2 agonist: -3.1

What do the screens show for `N#C/C(=C/c1ccc(N2CCCCCC2)o1)c1ccc(Cl)cc1`?
GALR2 blocker: 26.6; S1P2 agonist: -5.0; S1P2 antag: 48.8*; GALR2 agonist: 0.1

How did Cc1cc(C)n(-c2nc(NCC(C)O)c3c4c(sc3n2)CCCC4)n1 (stereo unspecified) do in these assays?
GALR2 blocker: -10.8; S1P2 agonist: -5.0; S1P2 antag: 6.3; GALR2 agonist: 8.8*

What do the screens show for `CCc1cc(=O)oc2cc(OCC(=O)N(CC)CC)c(Cl)cc12`?
GALR2 blocker: -3.3; S1P2 agonist: -0.6; S1P2 antag: 4.7; GALR2 agonist: -3.3

How did O=C(NCCN1CCN(c2ccccc2F)CC1)C1CC(=O)N(C2CCCC2)C1 (stereo unspecified) do in these assays?
GALR2 blocker: -12.8; S1P2 agonist: 21.3*; S1P2 antag: 11.1; GALR2 agonist: -0.9

Results for COc1cccc(N2CCN(c3ncnc4c3cnn4-c3ccc(C)cc3C)CC2)c1 ?
GALR2 blocker: 1.9; S1P2 agonist: -10.8; S1P2 antag: 66.3*; GALR2 agonist: -4.1

Results for O=C1[C@@H]2Cc3c([nH]c4ccccc34)[C@@H](c3ccccc3)N2C(=O)[C@@H]2Cc3c([nH]c4ccccc34)[C@@H](c3ccccc3)N12 ?
GALR2 blocker: 14.2; GALR2 agonist: -1.3

How did COCC(=O)NNS(=O)(=O)c1ccccc1[N+](=O)[O-] do in these assays?
GALR2 blocker: 10.1; GALR2 agonist: -2.2

How did Cc1cc(C)n(-c2nc(Nc3ccccc3C(F)(F)F)nc(-n3nc(C)cc3C)n2)n1 do in these assays?
GALR2 blocker: 10.1; S1P2 agonist: -6.6; S1P2 antag: 58.8*; GALR2 agonist: -1.5

How did Cc1cc(-n2c(C)cc(C(=O)CSc3ncnc4ccccc34)c2C)no1 do in these assays?
GALR2 blocker: 21.2; S1P2 agonist: -4.5; S1P2 antag: 59.6*; GALR2 agonist: -1.8

Results for CCCOc1ccc(C2C(C(=O)OC)=CN(CCOC)C=C2C(=O)OC)cc1 ?
GALR2 blocker: -12.8; S1P2 agonist: 16.7*; S1P2 antag: -17.7; GALR2 agonist: 6.9*

What do the screens show for `O=C(CCC(=O)N/N=C/c1ccccc1O)NCc1ccccc1`?
GALR2 blocker: 4.1; GALR2 agonist: -1.2

What do the screens show for `Cc1cccc(NC(=O)c2ccc([N+](=O)[O-])s2)c1C`?
GALR2 blocker: 8.1; GALR2 agonist: -1.8

How did N=c1c(C(=O)NCc2ccc(F)cc2)cc2c(=O)n3ccccc3nc2n1Cc1cccnc1 do in these assays?
GALR2 blocker: -9.3; S1P2 agonist: 20.8*; S1P2 antag: -27.2; GALR2 agonist: 6.2

What do the screens show for `CCCn1nc(NC(=O)c2ccncc2)c2cc3ccccc3nc21`?
GALR2 blocker: -3.4; S1P2 agonist: 6.6; S1P2 antag: -41.1; GALR2 agonist: 1.2

How did COc1cc2c(cc1OC)CN(C(=O)CCCOc1ccc(Cl)cc1Cl)CC2 do in these assays?
GALR2 blocker: -11.9; S1P2 agonist: -2.6; S1P2 antag: -5.4; GALR2 agonist: -0.8

What do the screens show for `Cn1c2c(c(=O)n(C)c1=O)C(c1ccc(Cl)cc1)C(C#N)=C(N)O2` (stereo unspecified)?
GALR2 blocker: -7.4; GALR2 agonist: -1.6

What do the screens show for `CCOP(=O)(c1ccc(N(C)C)cc1)C(O)c1ccc(Cl)cc1` (stereo unspecified)?
GALR2 blocker: -1.2; S1P2 agonist: -3.2; S1P2 antag: -4.0; GALR2 agonist: -1.5

How did S=C(c1ccc(-c2ccccc2Cl)o1)N1CCCCC1 do in these assays?
GALR2 blocker: -6.3; GALR2 agonist: -1.4

What do the screens show for `CCOc1ccc(OCC)c(NC(=O)CSc2nc3c(c(=O)n(C)c(=O)n3C)n2C(C)C)c1`?
GALR2 blocker: -1.4; S1P2 agonist: 25.6*; S1P2 antag: -37.5; GALR2 agonist: -0.1

What do the screens show for `CCCCn1c(SCC(=O)N2CCC(C)CC2)nc2cc(S(N)(=O)=O)ccc21`?
GALR2 blocker: -3.5; S1P2 agonist: -5.4; S1P2 antag: 16.5; GALR2 agonist: 1.3

How did COc1ccc(NC(=O)CSc2nc(N)c(C#N)cc2C#N)cc1 do in these assays?
GALR2 blocker: -4.4; S1P2 agonist: -0.9; S1P2 antag: -0.8; GALR2 agonist: 0.1

Results for CCCCNc1cc(=O)n(C)c(=O)[nH]1 ?
GALR2 blocker: 11.9; S1P2 agonist: 37.6*; S1P2 antag: -3.7; GALR2 agonist: -1.1

Results for CC1CCN(C(=O)COC(=O)c2cc(Cl)cc(Cl)c2N)CC1 ?
GALR2 blocker: -2.0; S1P2 agonist: -2.3; S1P2 antag: -7.8; GALR2 agonist: -0.2

Results for CCOC(=O)c1cc2ccc(OC)c(OC)c2c(=O)s1 ?
GALR2 blocker: -9.5; S1P2 agonist: 109.2*; S1P2 antag: -17.3; GALR2 agonist: -1.5

How did CCn1cc(/C=N/NS(=O)(=O)c2ccc(OC)cc2)c(C)n1 do in these assays?
GALR2 blocker: 4.3; S1P2 agonist: 0.3; S1P2 antag: -14.4; GALR2 agonist: 0.2

How did CC1(C)CC(=O)C(C=Nc2ccc3cn[nH]c3c2)=C(O)C1 do in these assays?
GALR2 blocker: 31.4*; S1P2 agonist: -1.5; S1P2 antag: -5.7; GALR2 agonist: -0.4

What do the screens show for `CCN1CCN(Cc2cc(=O)oc3cc(C)cc(C)c23)CC1`?
GALR2 blocker: 3.6; S1P2 agonist: -4.1; S1P2 antag: -5.5; GALR2 agonist: -0.1

What do the screens show for `Cc1nc(SCc2nc3ccccc3[nH]2)c2oc3ccccc3c2n1`?
GALR2 blocker: 0.9; S1P2 agonist: 23.2*; S1P2 antag: -35.3; GALR2 agonist: -0.9

Screening results from PubChem.
